In the OligoGym collection one finds sensor-assay potency score (higher = more potent) data, which are given here for 40 sequences.
Also: reference of the scale not given here.

In the first experiment the target is TGFB1I1. Description: pooled miR-30 sensor sort-seq; sequence = guide strand. The conditions noted are these: shRNA.
TTGTGGAGCTCACCACCGGTGG: the sensor-assay potency score (higher = more potent) was -1.9.
TTTTCTTATCTTCAGACTGGTC displayed a sensor-assay potency score (higher = more potent) of -0.967.
The same measure, in the same setting: next, TTTGTGGAGCTCACCACCGGTG: -1.15.
Same read-out and setting: next, TTAAGTTCCTGAAGCAACCGAT: -0.211.
With TGAGACATGATTTCATCTGTGA, the sensor-assay potency score (higher = more potent) came to 0.918.
Same read-out and setting: next, TCATCTGTGATGTTGAACTGAG: -0.542; TAAGTTCCTGAAGCAACCGATC: -1.43.
Take TTTATTGCAGGAGCCACAGAGG: the sensor-assay potency score (higher = more potent) is -1.1.
TTGTCTGTGTGCAATCCACTTT showed a sensor-assay potency score (higher = more potent) of 0.0751.
Still for that read-out and setting: next, ATTTGTGGAGCTCACCACCGGT: -0.966.

The next experiment deals with THNSL1. Described as above. The settings on record: shRNA.
As for TATAATTGCAACTTGGTGGGAT, the sensor-assay potency score (higher = more potent) turned out to be 0.997.
The same measure, in the same setting: next, TTGCTCATTACCAACATCCTGT: 0.41.
Same read-out and setting: with TATCTGTGCTCTTTCTACGTAG the figure was -0.49.
Same read-out and setting: with TATACTAGAAAAACATTTCTGT the figure was 0.647; with TTGAGAATATCTATTGACGGTG, -0.169; with ATCTAGTAGAGGTACATCCAGG, -1.3.
As for TTTGAGAATATCTATTGACGGT, the sensor-assay potency score (higher = more potent) was -0.0842.
Turning to TATCCTTTGCTTATCATTCTTA, the sensor-assay potency score (higher = more potent) was found to be 0.234.
Turning to TTTGTCTCCAACAAGAGAGTGG, the sensor-assay potency score (higher = more potent) is -0.0448.
The same measure, in the same setting: with TATAGGTGGAGTTAATAGCTGC the figure was -0.591.
Turning to TATGACACAACAACCTAGTTTC, the sensor-assay potency score (higher = more potent) was -0.543.
Same read-out and setting: with TTCTTTAATCTTTAAAGCCTGC the figure was -0.791.

Another experiment has as its target THOC7. Described as above. The conditions noted are these: shRNA.
Take TTTTCGTATTCGTTTTGCTTGA: the sensor-assay potency score (higher = more potent) was -0.919.
On the same count and under the same terms, next, TTTGCTTGAAGAATTTGCTTTT: -0.209.
Still for that read-out and setting: next, TTTCCGTCTCAATTCCAGCTTA: -0.243.
The same measure, in the same setting: next, TTTAATGAAACTCTTCACTAGC: 0.0596.
TAATGTGTGAAAGATGCTCTAA: the sensor-assay potency score (higher = more potent) is 0.0139.
Regarding TTCCTGAGCTTCTTCTACCTCT, the sensor-assay potency score (higher = more potent) was -0.111.
With TAATTCTCCGATCATCTCCAGC, the sensor-assay potency score (higher = more potent) is -0.503.
The same measure, in the same setting: with TAAGAAGAACATGAAACTGTTT the figure was -0.283; with TATGCTACATTCTATTTCCTTG, -0.777; with TTTTGCTTGAAGAATTTGCTTT, -0.308.
On the same count and under the same terms, next, TTCGTATTCGTTTTGCTTGAAG: -0.51.

The next experiment deals with TIMM44. Described as above. The conditions noted are these: shRNA.
Sequence TTCTCTTCCGGAGTCGCTGGGG displayed a sensor-assay potency score (higher = more potent) of -0.531.
Regarding TTTACTGACTTCGTGAAGGCTC, the sensor-assay potency score (higher = more potent) was 0.133.
Same read-out and setting: next, TGACATTATCTAGCAAGCCGGA: -1.13.
On the same count and under the same terms, with ATCACTTTTACTGACTTCGTGA the figure was 0.235; with TAAGTAGCTTCATAGCACCAGT, -0.441; with TTCCGTAGCACCTCGCTCGTCC, 1.18.
Sequence ATCTTCATCTCGAAGAACCGGT showed a sensor-assay potency score (higher = more potent) of -0.094.
